# Measured values taken from PubChem BioAssay.
# Activity calls are given as the source filed them. How the calls were made is not given here.
# Target: L-lactate dehydrogenase (Plasmodium falciparum (isolate CDC / Honduras)) (UniProt Q27743)
# Assay: PfLDH activity inhibition – cell lysate, 3D7 strain, counter-screen for P. falciparum growth inhibition project (AID 2304);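 further: 0% = vehicle and 100% = reference inhibitor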
# Settings: P. falciparum 3D7 crude extract, LDH APAD/NBT absorbance; at 2 µM; hits give high values
# L-lactate dehydrogenase (Plasmodium falciparum (isolate CDC / Honduras)), sequence (Q27743 whole entry, looked up): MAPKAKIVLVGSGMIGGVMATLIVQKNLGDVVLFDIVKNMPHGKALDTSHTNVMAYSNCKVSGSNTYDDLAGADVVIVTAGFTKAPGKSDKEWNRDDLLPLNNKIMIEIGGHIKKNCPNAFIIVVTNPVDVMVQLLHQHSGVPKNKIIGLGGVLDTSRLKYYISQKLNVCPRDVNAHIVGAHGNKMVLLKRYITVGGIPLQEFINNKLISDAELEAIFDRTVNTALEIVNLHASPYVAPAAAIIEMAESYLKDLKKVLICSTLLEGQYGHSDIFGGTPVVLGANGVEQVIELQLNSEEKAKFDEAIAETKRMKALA
row,Compound,inhibition
1,Cc1cccc2[nH]c(-c3cccc(-c4ccc(NC(=O)Cc5cnc[nH]5)cc4)c3)nc12,-3% (inactive)
2,Fc1ccc(-c2nc(NCc3cccc(C(F)(F)F)c3)nn2-c2cccc(C(F)(F)F)c2)cc1C(F)(F)F,-5% (inactive)
3,Cc1cnc(NC(=O)c2cn(-c3ccccc3)nc2-c2cccs2)s1,-1% (inactive)
4,CCN(CC)CCNC(=O)c1ccc(NC(=O)c2oc3c(Cl)cccc3c2C)cc1,5% (inactive)
5,COc1ccc(C=C2SC(=O)NC2=Nc2ccccc2)c(OC)c1,-3% (inactive)
6,Cc1cc(N[C@@H](Cc2ccccc2)C(=O)NCCc2ccccc2)nc(NCc2ccccc2C)n1,-2% (inactive)
7,COc1cc(CNCCCCCCNCc2cc(OC)cc3ccccc23)c2ccccc2c1,-5% (inactive)
8,COc1cc(NC(=O)c2c(-c3c(Cl)cccc3Cl)noc2C)c(OC)cc1Cl,0% (inactive)
9,CN1CCN(CC2(Nc3nccc(NCc4ccc(Cl)cc4Cl)n3)CCCCC2)CC1,0% (inactive)
10,CN(C)CCCNCCS(=O)(=O)c1cccc(Nc2ccc(-c3cccc(N(C)C)c3)cn2)c1,-2% (inactive)
11,COc1cc(SC)c(Br)cc1-c1nc2ccncc2[nH]1,-1% (inactive)
12,Cc1cc(N2CCN(C3CCCCC3)CC2)nc2cccc(O)c12,-3% (inactive)
13,CCCCCCn1c(Sc2ccc(C#N)c([N+](=O)[O-])c2)nnc1-c1ccc(OC)cc1,2% (inactive)
14,Cc1cc(N[C@@H](Cc2ccccc2)C(=O)NCc2cccs2)nc(NCCOc2ccccc2)n1,-3% (inactive)
15,C(=N\Nc1nccc2sc(-c3cccnc3)cc12)/c1ccncc1,7% (inactive)
